{
  "source": "PubChem BioAssay AID504682",
  "about": "(Southern Research Specialized Biocontainment Screening …, 2011)",
  "note": "Entries with a potency or affinity are not part of this list. A number with no mark means an inactive call. No rule for the calls is given here.",
  "data": [
    {"experiment": "cytotoxicity control, cell-based, set 2 (AID 504682)", "settings": "HepG2 cytotoxicity; series mostly up to 50 µM; viability: at the top concentration", "units": {"viability": "%"}, "values": [
      {"molecule": "CCOC(=O)CNC(=O)[C@H](Cc1ccccc1)NC(=O)OCc1ccccc1", "viability": 98.7},
      {"molecule": "CN(C(=O)CSc1nc2ccccc2c(=O)[nH]1)C1CCCCC1", "viability": 88.6},
      {"molecule": "CC(=NCc1ccc2c(c1)OCO2)C1=C(O)c2ccccc2C1=O", "viability": 97.2},
      {"molecule": "O=C(CSc1ccccn1)NC1CCCCC1", "viability": 121},
      {"molecule": "CC[N+](C)(CC)CCCCOc1ccc2c(c1)C(=O)c1cc(OCCCC[N+](C)(CC)CC)ccc1-2", "viability": 87},
      {"molecule": "O=C(/C=C/c1ccccc1)N1CCN(CCN2C(=O)c3cccc4cccc(c34)C2=O)CC1", "viability": 96.5},
      {"molecule": "Cc1cc(=O)[nH]c(=S)[nH]1", "viability": 101},
      {"molecule": "Cc1ccc(NC(=O)C2C3/C=C\\CCCCC32)cc1C", "note": "(centres undefined)", "viability": 101},
      {"molecule": "Cc1cc(=O)[nH]c(SCC(=O)Nc2ccccc2)n1", "viability": 92.8},
      {"molecule": "CCn1c2ccccc2c2cc(NC(=O)CSc3nc(C)cc(=O)[nH]3)ccc21", "viability": 83.2},
      {"molecule": "CCOC1OC(=O)C(Cl)=C1Nc1ccccc1C", "note": "(centres undefined)", "viability": 95.3},
      {"molecule": "O=C(CSc1nc2ccccc2c(=O)[nH]1)NCc1ccc(Cl)cc1", "viability": 89.5},
      {"molecule": "CCOC(=O)COc1ccc(/C=C2\\NC(=S)N(CC)C2=O)cc1", "viability": 99.4},
      {"molecule": "CCc1ccc(/C=C2/C(=O)N(C)C(=S)N2CC(=O)OC)s1", "viability": 80},
      {"molecule": "Cc1c[nH]c(=S)[nH]c1=O", "viability": 105},
      {"molecule": "O=C(CSc1nccc(=O)[nH]1)Nc1ccc(N2CCOCC2)cc1", "viability": 90},
      {"molecule": "COC(=O)c1ccc(CNc2c(N3CCCC3)c(=O)c2=O)cc1", "viability": 97.2},
      {"molecule": "CCOC(=O)COn1c2c(c3c4no[n+]([O-])c4ccc31)CCCC2", "viability": 90.6},
      {"molecule": "O=C(CSc1ncccn1)NC1CCCCC1", "viability": 91.5},
      {"molecule": "COc1cc(NC(=O)C/C(C)=N/NC(=O)c2ccccn2)c(OC)cc1Cl", "viability": 80},
      {"molecule": "Cc1[nH]c(=S)[nH]c(=O)c1C", "viability": 95.4},
      {"molecule": "O=C(CSc1nc2ccccc2c(=O)[nH]1)NC1CCCCC1", "viability": 103},
      {"molecule": "COC(=O)C(C)Oc1ccc(-c2nccc(-c3ccccn3)n2)cc1", "note": "(centres undefined)", "viability": 92.1},
      {"molecule": "CCSc1nc(C)c(C)c(=O)[nH]1", "viability": 101},
      {"molecule": "Cc1nc(SCC(=O)N(C)c2ccccc2)[nH]c(=O)c1C", "viability": 108},
      {"molecule": "O=C(CSc1nccc(=O)[nH]1)Nc1ccc(Oc2ccccc2)cc1", "viability": 96.8},
      {"molecule": "O=c1[nH]c(=S)[nH]c2ccccc12", "viability": 96.8},
      {"molecule": "COC(=O)C1CC(=O)N(c2ccc(OCc3ccccc3Cl)cc2)C1", "note": "(centres undefined)", "viability": 96.1},
      {"molecule": "COC(=O)C(C)Oc1ccc(Cc2ncc(C(F)(F)F)cc2Cl)cc1", "note": "(centres undefined)", "viability": 97.9},
      {"molecule": "Cc1nc(SCc2ccccc2Cl)[nH]c(=O)c1C", "viability": 100},
      {"molecule": "O=C1C(Br)=Cc2cccc3cccc1c23", "viability": 92.1},
      {"molecule": "Cc1nc(SCC(N)=O)[nH]c(=O)c1C", "viability": 99.5},
      {"molecule": "COC(=O)CCc1nc2c(C#N)c(-c3ccc(Cl)cc3)ccn2n1", "viability": 98.8},
      {"molecule": "O=C(CSc1nc(O)cc(=O)[nH]1)Nc1ccccc1", "viability": 94.9},
      {"molecule": "CCSc1nc2ccccc2c(=O)[nH]1", "viability": 103},
      {"molecule": "CCOC(=O)C(C)Sc1ncnc2c1nnn2-c1ccc(F)cc1", "note": "(centres undefined)", "viability": 88.7},
      {"molecule": "Cc1ccc(NC(=O)COC(=O)CCc2c[nH]c3ccccc23)cc1[N+](=O)[O-]", "viability": 97.8},
      {"molecule": "CCOC(=O)CSc1nc(C)c(C)c(=O)[nH]1", "viability": 103},
      {"molecule": "Cc1nc(SCC(=O)NC2CCCCC2)[nH]c(=O)c1C", "viability": 101}
    ]}
  ]
}
